# High-throughput results as filed in PubChem.
# ELG1 repair inh: qHTS screen for small molecules that inhibit ELG1-dependent DNA repair in human embryonic kidney (HEK293T) cells expressing luciferase-tagged ELG1; HEK293T ELG1-luciferase reporter, luminescence, 16 h; DNA damage induced by 5-fluorouridine; Potency, µM (top dose mostly 46.1 µM), hits mostly inhibitors; 330,000 compounds, 2.3% hits; also: nearly all actives have a fitted effect of over 55% in size
#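 Reporter activity after DNA damage by 5-fluorouridine is monitored. Compound-treated cells incubate 16 hr at 37 °C, then ONE-Glo is added for 30 min before luminescence reading.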
# Giardia kill: Small Molecules that selectively kill Giardia lamblia: qHTS | Giardia lamblia trophozoite viability | activity change, % at 7.66 µM, hits read low | 340,000 compounds, 0.15% hits | AID 540267, 2011; in the data active = activity change below about -80%; inconclusive = between about -30% and that limit;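 also: parasites exposed to compound for two days anaerobically before the ATP read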
#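 Giardia trophozoites, 100 cells per well, were exposed to compounds for 48 hrs at 37 deg C under anaerobic conditions; viability was then read as ATP content by bioluminescence after 15-30 min at room temperature.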
# Coupling enz: qHTS Assay for Inhibitors of Fructose-1,6-bisphosphate Aldolase from Giardia Lamblia: Coupling assay counterscreen; coupling enzyme system counterscreen, AmpLite Red fluorescence; AID 2472, 2010; 290,000 compounds, 0.67% hits; activity change, negative = inhibition, % at 58.2 µM, hits read low; in the data active = activity change below about -30%
#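 Coupling enzymes only (glyceraldehyde-3-phosphate) + compound, at 57.5 uM final, 10 min RT; add substrate/coupling/AmpLite Red mix, 20 min RT; fluorescence ex 525/em 598 nm. Actives flag coupling-system interference.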
# Sfp PPTase inh: qHTS Assay for Inhibitors of Bacillus subtilis Sfp phosphopantetheinyl transferase (PPTase); Biochemical Sfp PPTase activity, qHTS; Potency, µM, most hits filed as inhibitors; 310,000 compounds, 3.5% hits; AID 1490, 2009;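 also: the enzyme is Sfp with the accession as filed and its product quenches rhodamine fluorescence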
#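 Reaction rates are the 30-min fluorescence difference (ex 525, em 598 nm) in wells containing 15 nM Sfp, 5 uM rhodamine-CoA and 12.5 uM BHQ-2-YbbR at pH 7.6 with 10 mM MgCl2.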
# Hits are given with their value; i = inactive; ? = inconclusive; nt = no result given; ! = a repeat was not active. Shown are actives, neighbours in structure and some others; about 5.5% of the full set was active somewhere. Unless noted, calls follow the shape of the dose curve; as a rule, active = well fitted curve in the direction sought with a large enough effect; inconclusive = small, poorly fitted or top-dose-only effect, or another doubt; inactive = no such curve, though single readings can be large; an effect the other way counts as inactive or inconclusive.
SMILES,ELG1 repair inh,Giardia kill,Coupling enz,Sfp PPTase inh
Cc1ccc(NC(=O)c2cccnc2)cc1S(=O)(=O)N(C)C,?,i,i,i
N#Cc1cccc(NC(=O)N2CC3(CCN(C(=O)c4cnccn4)CC3)C2)c1,nt,nt,i,i
Cc1ccccc1N1CC(=O)N(c2ccccc2C)CC1=O,i,i,i,i
O=C(O)c1ccccc1NC(=S)NC(=O)c1sc2ccccc2c1Cl,?,i,i,45µM
O=C(Sc1nnnn1C1CCCCC1)c1cccs1,i,nt,i,35.5µM
COC(=O)c1c(-c2ccc(C(C)(C)C)cc2)csc1NC(=O)C1C2CCC(O2)C1C(=O)O (stereo not given),i,i,i,11µM
Cn1ncc(SCc2ccccc2)c(Cl)c1=O,8.2µM,i,i,i
O=C1SC(SCc2ccccc2)=N/C1=C\c1ccc(C(=O)O)cc1,i,i,i,56.2µM
c1ccc2c(c1)[nH]c1c(NCC3CCCO3)ncnc12 (stereo not given),15µM,i,i,i
O=C(NCSc1ccccc1)c1ccccc1,?,i,nt,nt
COc1cc2c3c(c1)/C(=C1/SC(NC(C)=O)=NC1=O)C(=O)N3C(C)(C)C=C2C,?,i,i,35.5µM
Cc1cc(C)cc(N(C(=O)Cn2nnc3ccccc32)C(C(=O)NCc2ccco2)c2ccncc2)c1 (stereo not given),i,i,i,45µM
COc1ccc(CNS(=O)(=O)c2ccc(F)c(C(=O)Nc3ccccc3OC)c2)cc1,?,i,i,i
CCOc1ccc(OCCC(=O)OCC(=O)N(CC)c2c(N)n(Cc3ccccc3)c(=O)[nH]c2=O)cc1,nt,i,nt,nt
COc1ccccc1Nc1nc(-c2cccc([N+](=O)[O-])c2)nc2ccccc12,i,i,i,79µM
COCCCNCCOCCOc1ccccc1-c1ccccc1,i,i,i,?
S=C(NC1CCCCC1)N1CCN(c2ccccn2)CC1,i,i,-41,i
CCC(c1nnnn1Cc1ccco1)N(Cc1cc2cc(C)cc(C)c2[nH]c1=O)CC1CCCO1 (stereo not given),?,i,i,22µM
CC1CCCN(C2=NC(=O)/C(=C/c3cn(-c4ccccc4)nc3-c3cccc(S(=O)(=O)N(C)C)c3)S2)C1 (stereo not given),?,i,i,i
CCOC(=O)C(NC(=O)C1C(C)N1S(=O)(=O)c1ccc(C)cc1)C(=O)OCC (stereo not given),i,i,nt,i
Cc1ccc(N(C)S(=O)(=O)c2cccc(C(=O)Nc3nc4ccccc4[nH]3)c2)cc1,23.1µM,i,i,i
COc1cc(NC(=O)c2cccc3c2C(=O)N(Cc2cccnc2)C3)cc(OC)c1OC,9.2µM,i,i,i
COc1c(C)cccc1C(=O)Nc1ccc(N2CCOCC2)c(Cl)c1,?,i,-35.0,i
CS(=O)(=O)Nc1cccc(C2=NN(C(=O)c3cccc([N+](=O)[O-])c3)C(c3cccs3)C2)c1 (stereo not given),13µM,i,i,i
COC(C(=O)Nc1ccnn1C1CCN(Cc2nccs2)CC1)c1ccccc1 (stereo not given),i,i,i,i
SMILES,ELG1 repair inh,Giardia kill,Coupling enz,Sfp PPTase inh
CCN(C(=O)COC(=O)CNC(=O)c1cccs1)c1c(N)n(Cc2ccccc2)c(=O)[nH]c1=O,nt,i,nt,nt
ClC(Cl)(c1nnnn1-c1ccccc1)c1nnnn1-c1ccccc1,i,i,i,2.8µM
Cc1csc2c(=O)sc(NC(=O)c3ccco3)nc12,i,i,i,56µM
O=C(Nc1cccnc1)c1ccc(-c2ccccc2)cc1,?,i,i,i
Cc1ccnc(NC(=O)CN2C(=O)NC(C)(c3ccc4ccccc4c3)C2=O)c1 (stereo not given),i,i,nt,nt
Brc1ccccc1C1=Nn2c(nnc2-c2ccccc2)SC1,i,i,i,79.4µM
COC(=O)Nc1ccc(S(=O)(=O)N2CCCC(C(=O)Nc3cccc4c3OCCO4)C2)cc1 (stereo not given),21µM,i,i,i
Cc1cccc(NC(=O)c2cc([N+](=O)[O-])ccc2NCC2CCCO2)n1 (stereo not given),15µM,i,i,i
N#Cc1cccc(-c2cncnc2NCc2cccnc2)c1,nt,nt,i,i
CC1CCCC(C)N1C(=O)c1ccc(S(=O)(=O)NCc2ccco2)cc1 (stereo not given),12µM,i,i,i
N#Cc1ccccc1Sc1ccccc1C(=O)OCC(=O)NC12CC3CC(CC(C3)C1)C2,20.6µM,i,i,i
COc1cccc(Nc2ccccc2C(=O)O)c1,?,i,i,i
Cc1c(-c2ccccc2)oc2c(C(=O)N3CCN(c4ccc([N+](=O)[O-])cc4)CC3)cccc2c1=O,3.3µM,i,i,?
Cc1cc(=O)c2c(O)c(O)ccc2o1,i,i,i,79µM
O=c1cc(/C=C/c2ccccc2)oc2c1ccc1ccccc12,18.4µM,i,i,79.4µM
CCn1c(SCC(=O)N2CCCc3ccccc32)nc2c(c1=O)SC(C)C2 (stereo not given),?,i,i,i
CCOC(=O)c1ccc2c(c1)N(Cc1ccccc1C)C(=O)c1ccccc1S2=O (stereo not given),16µM,i,i,i
NNC(=O)c1[nH]c(-c2ccccc2)cc1-c1ccccc1,i,i,i,i
O=C(Nc1ccccc1Cl)c1csc(-c2cccnc2)n1,?,i,i,i
O=c1c(Cl)c(O)c2cccc3c4ccccc4n1c23,i,i,i,14µM
O=c1cc(-c2ccccc2)oc2c1ccc1ccccc12,nt,nt,i,44.7µM
O=C(c1csc(Nc2ccccc2Cl)n1)N1CCCC1,?,i,i,79µM
CC1CCN(S(=O)(=O)c2cccc(C(=O)Nc3nncs3)c2)CC1,i,i,i,i
COCCC(=O)N1CCC(Oc2ccc(C(=O)NCc3nccn3C)cc2)CC1,i,i,i,i
CCCCc1cc2c(cn1)=C(OC(=O)CCC(=O)OC)C(C)(OC(=O)CC)C(=O)C=2 (stereo not given),nt,nt,i,i
SMILES,ELG1 repair inh,Giardia kill,Coupling enz,Sfp PPTase inh
O=P(c1ccccc1)(c1ccccc1)C(c1ccccn1)P(=O)(c1ccccc1)c1ccccc1,i,i,i,i
Cc1nc(NC(=O)c2ccco2)sc1-c1csc(Nc2ccc(Cl)cc2)n1,18µM,i,i,i
Cc1cccc(N2CCN(C(=O)CCCn3c(=O)[nH]c4ccsc4c3=O)CC2C)c1 (stereo not given),?,i,i,i
COc1cc(NC(=O)CN2CCN(Cc3ccc4c(c3)OCO4)CC2)cc(OC)c1,23µM,i,i,56µM
O=c1cc(CO)oc(C(Nc2ccccn2)c2cccc(F)c2)c1O (stereo not given),i,i,i,10µM
O=C(NNC(=O)c1csc(-c2cccnc2)n1)c1ccccc1,i,i,i,89µM
CN(C)c1ccc(NC(=O)CCN2CCN(c3ccccn3)CC2)cc1,i,i,i,i
CN(C)S(=O)(=O)c1cccc(NC(=O)CSc2nc3ccccc3n2-c2ccccc2)c1,18µM,i,i,i
CCOCCCNC(=O)Cn1cnc2c(cnn2-c2ccc(C)c(C)c2)c1=O,i,i,i,i
Cc1ccc2c(c1)[C@H]1[C@H](CO2)[C@H](c2ccccc2)[C@]2(C)C(=O)N(Cc3ccc(F)cc3)CC(=O)N12,?,i,nt,nt
O=C(CN1C(=O)/C(=C/c2c(F)cccc2Cl)Oc2ccccc21)NCc1ccco1,i,nt,i,40µM
O=C(O)/C(=C\c1ccc(-c2ccc(F)cc2)o1)c1ccccc1,i,i,i,8.9µM
O=C(CN1C(=O)CCSc2ccc(S(=O)(=O)N3CCOCC3)cc21)Nc1cccc(F)c1,i,i,i,i
Cc1ccc(-c2c(C)c(-c3ccc(F)cc3)nc(N)c2C#N)o1,i,i,i,18µM
COCC(=O)Nc1ccc2c(c1)OCC(=O)N2Cc1ccc(C)cc1,i,i,i,i
O=C(NC1CCCCCC1)C(=S)N1CCOCC1,i,i,i,16µM
